Measurements from PubChem BioAssay (NCI).
Compounds without any hit were thinned out: in the full panel of roughly 83,000, 20% have a hit.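 Percent growth is the endpoint: 0 to 100 indicates growth inhibition (40 means 60% inhibition), 0 means no net growth, and negative values indicate cell death.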 Active and inactive are the calls of the source. The calls were made as follows: active = growth percent below 10; inactive = the rest.

Assays:
Assay in all cases: NCI-60 one-dose screen, 48 h (100 = growth as untreated, 0 = no growth, -100 = all killed)
Conditions in all cases: 10 µM unless noted
SK-MEL-2 melanoma = test system: SK-MEL-2 melanoma
SN12C renal = test system: SN12C renal
UO-31 renal = test system: UO-31 renal
TK-10 renal = test system: TK-10 renal
ACHN renal = test system: ACHN renal
CAKI-1 renal = test system: CAKI-1 renal
A498 renal = test system: A498 renal
CCRF-CEM leukemia = test system: CCRF-CEM leukemia
MOLT-4 leukemia = test system: MOLT-4 leukemia

Measured: growth

COc1cccc(-c2nn(-c3ccccc3)cc2-c2ccnc(NCCCN)c2)c1
inactive: SK-MEL-2 melanoma 26.3% | SN12C renal 50.9% | UO-31 renal 51.6% | TK-10 renal 72.2% | ACHN renal 82.7% | CAKI-1 renal 83.5% | A498 renal 42.3% | CCRF-CEM leukemia 29.3% | MOLT-4 leukemia 22.9%

COc1cc2[nH]c(C(=O)c3cc(OC)c(OC)c(OC)c3)c(N)c2cc1C#CCO
active: A498 renal -16.8%
inactive: SK-MEL-2 melanoma 29.6% | SN12C renal 45.1% | UO-31 renal 31.5% | TK-10 renal 66.2% | ACHN renal 23% | CCRF-CEM leukemia 11.5% | MOLT-4 leukemia 29.6%

COc1cccc2c1C(=O)c1c(O)c3c(c(O)c1C2=O)C[C@@](O)(C(=O)CO)C[C@@H]3OC1C[C@H](N)[C@H](O)[C@H](C)O1 (stereo partly specified)
active: SK-MEL-2 melanoma -75.3% | SN12C renal 6.88% | UO-31 renal -40.7% | TK-10 renal 5.67% | ACHN renal -11% | CAKI-1 renal 1.49% | A498 renal -75.1% | CCRF-CEM leukemia -25.7% | MOLT-4 leukemia -8.66%

N#CC1=C(N)Oc2ccc3ccccc3c2C1c1ccccc1Cl (stereo unspecified)
inactive: SK-MEL-2 melanoma 45.9% | SN12C renal 50% | UO-31 renal 48.9% | TK-10 renal 118% | ACHN renal 49.9% | CAKI-1 renal 34.5% | A498 renal 40.1% | CCRF-CEM leukemia 26.1% | MOLT-4 leukemia 26.7%

[B-][N+](CC)(CC)c1ccccc1
active: CCRF-CEM leukemia -12.5%
inactive: SK-MEL-2 melanoma 113% | SN12C renal 108% | UO-31 renal 83.8% | TK-10 renal 110% | ACHN renal 95.1% | A498 renal 108% | MOLT-4 leukemia 95.2%

COC(=O)[C@@H]1[C@H]2C[C@H]3c4[nH]c5cc(OC)ccc5c4CCN3C[C@@H]2C[C@H](OC(=O)/C=C/c2ccnc(OC)c2)[C@H]1OC
inactive: SK-MEL-2 melanoma 106% | SN12C renal 99.2% | UO-31 renal 67.5% | TK-10 renal 87.3% | ACHN renal 66.1% | A498 renal 79.4% | CCRF-CEM leukemia 93.7% | MOLT-4 leukemia 75.9%

Cn1cc(-c2csc(-c3cn(CCN)c4ccccc34)n2)c2cccnc21
inactive: SK-MEL-2 melanoma 61% | SN12C renal 54.1% | UO-31 renal 33.2% | TK-10 renal 92.9% | ACHN renal 56.6% | A498 renal 74.9% | MOLT-4 leukemia 10.1%
active: CCRF-CEM leukemia 8.25%

Nc1c(C(=O)Nc2cccc3ccccc23)sc2nc3c(cc12)CCCC3
inactive: SK-MEL-2 melanoma 51.5% | SN12C renal 34.3% | UO-31 renal 42% | TK-10 renal 60.6% | ACHN renal 44.7% | CAKI-1 renal 44.9% | CCRF-CEM leukemia 16.6% | MOLT-4 leukemia 20.7%
active: A498 renal 0.0449%

COc1ccc(C(=O)c2cc(OC)c(OC)c(OC)c2)cc1/C=C/C(=O)c1cc(OC)c(OC)c(OC)c1
inactive: SK-MEL-2 melanoma 116% | SN12C renal 96.2% | UO-31 renal 66.2% | TK-10 renal 140% | ACHN renal 89.3% | CCRF-CEM leukemia 60.5% | MOLT-4 leukemia 88.3%

COc1cc2[nH]c(C(=O)c3cc(OC)c(OC)c(OC)c3)c(N)c2cc1C#CC1CC1
active: A498 renal -13.4%
inactive: SK-MEL-2 melanoma 34.7% | SN12C renal 61% | UO-31 renal 38.2% | TK-10 renal 92.2% | ACHN renal 24.8% | CCRF-CEM leukemia 24.9% | MOLT-4 leukemia 44.5%

Nc1nc2c(c(=O)[nH]1)C(c1ccc3c(c1)OCO3)C=C(C(=O)O)N2 (stereo unspecified)
inactive: SK-MEL-2 melanoma 116% | SN12C renal 113% | UO-31 renal 102% | TK-10 renal 117% | ACHN renal 111% | CAKI-1 renal 97.1% | A498 renal 94.7% | CCRF-CEM leukemia 126% | MOLT-4 leukemia 106%

C=C(C)[C@@H]1CC[C@]2(C)[C@H](CC=C3[C@@H]4CC(C)(C)CC[C@]4(C=O)CC[C@]32C)[C@@]1(C)CCCN
inactive: SK-MEL-2 melanoma 109% | SN12C renal 66.7% | UO-31 renal 44.6% | TK-10 renal 81.4% | ACHN renal 88.4% | CAKI-1 renal 61.1% | A498 renal 97% | CCRF-CEM leukemia 52.9% | MOLT-4 leukemia 35.5%

Fc1ccc(NCc2nnc(-c3ccc(Cl)cc3)o2)cc1
inactive: SK-MEL-2 melanoma 85.5% | SN12C renal 79.4% | UO-31 renal 54.3% | TK-10 renal 126% | ACHN renal 78.7% | CAKI-1 renal 69.8% | A498 renal 77.2% | CCRF-CEM leukemia 74.6% | MOLT-4 leukemia 49.6%

CCCCC[C@H]1C/C=C2/C(=O)C=C[C@@H]2C/C=C\CCCC(=O)O[C@@H](CCCCC)C/C=C2/C(=O)C=C[C@@H]2C/C=C\CCCC(=O)O1
active: SK-MEL-2 melanoma -60% | SN12C renal -65.7% | UO-31 renal -97.1% | TK-10 renal -83.4% | ACHN renal -93.4% | A498 renal -84.8% | CCRF-CEM leukemia -3.81% | MOLT-4 leukemia -15.8%

NC1(N)C=CC2=C(C=C1)C1(N)C3=C(C=CC(N)(N)C=C3)N2C2(N)C3=C(C=CC(N)(N)C=C3)N1C1=C2C=CC(N)(N)C=C1
inactive: SK-MEL-2 melanoma 103% | SN12C renal 82.2% | UO-31 renal 59.9% | TK-10 renal 119% | ACHN renal 83.5% | CAKI-1 renal 70.8% | A498 renal 88.3% | MOLT-4 leukemia 32.6%

COc1ccc(/C(=C\c2ccc3c(c2)OCO3)C(=O)Nc2nc3ccccc3s2)cc1OC
active: UO-31 renal -6.51%
inactive: SK-MEL-2 melanoma 92.6% | SN12C renal 102% | TK-10 renal 96.6% | ACHN renal 97.7% | CAKI-1 renal 79% | A498 renal 78.8% | MOLT-4 leukemia 74.4%

COc1ccc(/C=C/C(=O)c2ccc([N+](=O)[O-])cc2)cc1
inactive: SK-MEL-2 melanoma 98.9% | SN12C renal 102% | UO-31 renal 89.9% | TK-10 renal 101% | ACHN renal 108% | CAKI-1 renal 123% | A498 renal 107% | CCRF-CEM leukemia 85.3% | MOLT-4 leukemia 86.3%

CN1CCN(c2nc(-c3csc(-c4cccs4)n3)cc3ccccc23)CC1
inactive: SK-MEL-2 melanoma 39.7% | SN12C renal 71% | UO-31 renal 59.8% | TK-10 renal 79% | ACHN renal 31.4% | CAKI-1 renal 39.6% | A498 renal 10.5% | CCRF-CEM leukemia 30.7%
active: MOLT-4 leukemia 9.46%

N#CCCCCCn1c2ccccc2c2c3c(c4c5ccccc5n(CCCCCC#N)c4c21)C(=O)N(O)C3=O
active: CAKI-1 renal 0.852%
inactive: SK-MEL-2 melanoma 85% | SN12C renal 79.8% | UO-31 renal 58.2% | TK-10 renal 95.3% | ACHN renal 83.8% | CCRF-CEM leukemia 74.5% | MOLT-4 leukemia 73.8%

NS(=O)(=O)c1ccc(CCNC(=O)/C=C/c2ccc(Cl)cc2)cc1
inactive: SK-MEL-2 melanoma 106% | SN12C renal 92.9% | UO-31 renal 83.7% | TK-10 renal 121% | ACHN renal 102% | A498 renal 89% | CCRF-CEM leukemia 91.1% | MOLT-4 leukemia 74.6%

CCCC(=O)N1CCCCC1CC (stereo unspecified)
inactive: SK-MEL-2 melanoma 109% | SN12C renal 105% | UO-31 renal 108% | TK-10 renal 113% | ACHN renal 97.1% | A498 renal 90.8% | CCRF-CEM leukemia 95.3% | MOLT-4 leukemia 113%

Nc1nc(N)c2nc3c(nc2n1)CCCCCCCCCC3
active: CCRF-CEM leukemia 3.44%
inactive: SK-MEL-2 melanoma 77.5% | SN12C renal 43.2% | UO-31 renal 48.7% | TK-10 renal 80.3% | ACHN renal 39.4% | A498 renal 93.6% | MOLT-4 leukemia 45.3%

Cc1cc(Nc2ccc(F)cc2)nc(N2CCN(c3ccnc4cc(Cl)ccc34)CC2)n1
active: SK-MEL-2 melanoma 4.35% | UO-31 renal 3.92% | TK-10 renal 8.31% | ACHN renal 2.61% | A498 renal -1.6% | MOLT-4 leukemia 6.8%
inactive: SN12C renal 30.2% | CCRF-CEM leukemia 15.5%

N#C/C(=C\c1ccc(-c2ccc(Br)cc2)o1)c1nc(-c2cccs2)cs1
inactive: SK-MEL-2 melanoma 109% | SN12C renal 94.5% | UO-31 renal 82.1% | TK-10 renal 185% | ACHN renal 105% | CAKI-1 renal 100% | A498 renal 99% | CCRF-CEM leukemia 94.1% | MOLT-4 leukemia 97%

c1ccc(C2Cc3ccccc3C2=NC2CCCCC2)cc1 (stereo unspecified)
inactive: SK-MEL-2 melanoma 93.5% | SN12C renal 101% | UO-31 renal 89.5% | TK-10 renal 103% | ACHN renal 97% | A498 renal 97.9% | CCRF-CEM leukemia 94.8% | MOLT-4 leukemia 102%

Oc1cc(/C=C/c2nc(N3CCOCC3)c3cc(Cl)c(Cl)cc3n2)cc(O)c1O
inactive: SK-MEL-2 melanoma 102% | SN12C renal 104% | UO-31 renal 95.2% | TK-10 renal 95.8% | ACHN renal 99.9% | A498 renal 92.5% | CCRF-CEM leukemia 109% | MOLT-4 leukemia 85.3%

O=C(CI)Nc1ccc(O)c2ccccc12
inactive: A498 renal 95%
active: SK-MEL-2 melanoma -1.68% | SN12C renal -34.9% | UO-31 renal -28.7% | TK-10 renal -34% | ACHN renal 6.99% | CCRF-CEM leukemia -26.7% | MOLT-4 leukemia -23.6%

CCC(c1ccc(OC)cc1)C(CC)c1ccc(O)c(CN2CCCCC2)c1 (stereo unspecified)
inactive: SK-MEL-2 melanoma 79.7% | SN12C renal 66% | UO-31 renal 39.6% | TK-10 renal 84.6% | ACHN renal 82.3% | CAKI-1 renal 61.6% | CCRF-CEM leukemia 68.7% | MOLT-4 leukemia 62.7%

C=C(C)[C@@H]1CC[C@]2(C(=O)O)CC[C@]3(C)[C@H](CC[C@@H]4[C@@]5(C)C/C(=C/c6ccc(OC)cc6)C(=O)C(C)(C)[C@@H]5CC[C@]43C)[C@@H]12
inactive: SK-MEL-2 melanoma 38.1% | SN12C renal 18% | UO-31 renal 12.6% | TK-10 renal 24.5% | ACHN renal 19.6% | CAKI-1 renal 23.8% | CCRF-CEM leukemia 24% | MOLT-4 leukemia 15.3%
